The text below walks through data of PubChem BioAssay (NCATS).

Assay [1] addresses Cytochrome P450 3A4 (Homo sapiens) (UniProt P08684). Description: qHTS Assay for Activators of Cytochrome P450 3A4 (AID 885). Further: nearly all actives have a fitted effect of over 65% in size. The procedure, abridged:
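Activators are scored by enhanced luminescence from CYP3A4 conversion of luciferin-PPXE (25uM, equal to KM) to luciferin, after 60 min at RT with an NADPH-regenerating system.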

Assay [2] in a line: Confirmation and Secondary Assay for Modulators of Hemoglobin Beta Chain Splicing at IVS2 654 locus (AID 910).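 Further: HeLa cells stably carrying EGFP split by mutant beta-globin IVS2-654 intron; % of control where 0% means no effect.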 The procedure, abridged: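 HeLa cells stably expressing EGFP interrupted by β-globin IVS2-654 intron, seeded overnight in Opti-MEM/2% FCS, then treated 2 days at 37 °C. Restored splicing read as total peak GFP intensity per well by laser scanning cytometry (488 nm excitation, 500–520 nm emission); 500 nM antisense PNA as control.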

Assay [3] is described as follows: Confirmation and Secondary Assay for Modulators of Hemoglobin Beta Chain Splicing at IVS2 705 locus (AID 930).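 Further: HeLa cells stably expressing the EGFP-705 splicing reporter; GFP fluorescence per well restored by corrected splicing of the IVS2-705 intron in EGFP; % of control where 0% means no effect.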 The procedure, abridged:
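First, HeLa EGFP-705 cells are seeded at 500/well in Optimem with 2% FCS and left overnight. Next, compound or DMSO is added for 2 days. Finally wells are laser-scanned and total peak GFP intensity scored.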

Assay [4] is described as follows: qHTS Assay for Lipid Storage Modulators (AID 1519; calls by dose curve; on activity change, negative = inhibition: on the % scale 0 is the no-effect control and ±100 the full control effect). The note with it: Drosophila S3 cells, BODIPY lipid droplet/cell ratio, laser cytometry, cells loaded with oleic acid. Summed up:
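Cells seeded at 5,000 per well were treated with compounds over a concentration series and loaded with oleic acid (400 uM, as added). Lipid droplet fluorescence (488 nm excitation, 500-530 nm channel) was read by laser-scanning cytometry and normalized to 20 uM Triacsin C.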

Assay [5] has as its target Ubiquitin carboxyl-terminal hydrolase 1 (Homo sapiens) (UniProt O94782). Description: Inhibitors of USP1/UAF1: Pilot qHTS (AID 504865).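 Further: rhodamine fluorescence freed from ubiquitin-rhodamine substrate followed over time; top concentration of the series differs between compounds; on the % scale 0 is the no-effect control and ±100 the full control effect; nearly all actives have a fitted effect of over 35% in size.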 The procedure, abridged: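 1nM USP1/UAF1 + cpd, 15 min RT; start w/ Ub-Rho 150nM final; kinetic FL 480/540 nm, 6 reads q60 s. Buffer 50mM HEPES pH 7.8, 0.5mM EDTA, 1mM TCEP, 0.01% Tween-20, 0.1 mg/ml BSA.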
The target in assay [6] is Cytochrome P450 3A4 (Homo sapiens) (UniProt P08684). Description: qHTS Assay for Inhibitors and Substrates of Cytochrome P450 3A4 (AID 884). Further: nearly all actives have a fitted effect of over 50% in size. Further: potency means the concentration at half of the fitted maximal effect. On activity change, negative = inhibition: on the % scale 0 is the no-effect control and ±100 the full control effect. The procedure, abridged:
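Luminescent readout of luciferin produced by CYP3A4 (20 nM) dealkylation of Luciferin-PPXE, 25 uM (its KM). NADPH-driven reaction ran 60 min at RT after 10 min compound preincubation; data scaled to 57 uM ketoconazole as 100% inhibition.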

Assay [7] concerns the target DNA dC->dU-editing enzyme APOBEC-3G (Homo sapiens) (UniProt Q9HC16). Description: qHTS for inhibitors of Vif-A3G interactions: Validation (AID 588379). Further: 0% is about no effect. Summed up: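 Yellow fluorescence (Ex 488, Em 500-530) of Vif-coexpressing HeLa A3G-eYFP cells, scanned by Acumen cytometer, reports blocked A3G degradation. Cells plated at 700/well overnight at 37 deg C before compound addition, then a further overnight compound incubation at 37 deg C.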

Assay [8] has as its target Cytochrome P450 2D6 (Homo sapiens) (UniProt P10635). Description: qHTS Assay for Inhibitors and Substrates of Cytochrome P450 2D6 (AID 891). Further: potency means the concentration at half of the fitted maximal effect; nearly all actives have a fitted effect of over 60% in size. The procedure, abridged: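 Luminescent read-out of luciferin formed by 5 nM human CYP2D6 demethylating 30 uM Luciferin-ME EGE (Km level) over 60 min at room temperature after NADPH regeneration addition. Data normalized to full inhibition by 1.43 uM quinidine.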

The target of assay [9] is Alpha-galactosidase (Coffea arabica) (UniProt Q42656). Description: Counterscreen for Glucocerebrosidase Inhibitors: qHTS Assay for Coffee Bean alpha-Galactosidase at pH 4.5 (AID 957).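 Further: plate controls were enzyme alone for no effect and no enzyme for full effect.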 The procedure, abridged:
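Quantitative HTS of compounds (0.7 nM to 77 uM) against coffee bean alpha-galactosidase at pH 4.5, measuring 4-methylumbelliferone fluorescence released from 80 uM substrate.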

Assay [10] shares this target. Description: Counterscreen for Glucocerebrosidase Inhibitors: qHTS Assay for Coffee Bean alpha-Galactosidase at pH 5.9 (AID 998).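 Further: plate controls were uninhibited enzyme for no effect and no-enzyme basal signal for full effect.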 The procedure, abridged: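 Enzyme 2 nM + cpd (0.7 nM–77 uM titration) + 4-MU-alpha-Gal 80 uM, pH 5.9 citrate/Tween-20, RT 20 min, NaOH/glycine stop pH 10, fluor 365/440. Normalized to no-enzyme and full-activity controls; Hill-fit AC50.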

Assay [11] concerns the target Cytochrome P450 2C9 (Homo sapiens) (UniProt P11712). Description: qHTS Assay for Inhibitors and Substrates of Cytochrome P450 2C9 (AID 883). Further: potency means the concentration at half of the fitted maximal effect; nearly all actives have a fitted effect of over 60% in size. Summed up:
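Human CYP2C9 (10nM) with Luciferin-H at 100uM (its KM) in 25mM KPO4; compound preincubated 10 min at 37C, then NADPH regeneration for 60 min at 37C. Luciferin read by luminescence after detection reagent; normalized to 57uM sulphaphenazole as full inhibition.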

Where [12] appears, read: measured here: cell count channel max response.
Where [13] appears, read: measured here: lipid channel max response.

Results filed as inconclusive are left out. The source made the active and inactive calls. Unless noted, the call rests on the fitted dose curve; in most records, active means well fitted curve in the direction sought with a large enough effect; inconclusive means small, poorly fitted or top-dose-only effect, or another doubt; inactive means no such curve, though single readings can be large; an effect the other way counts as inactive or inconclusive.

Sequence of Cytochrome P450 3A4 (Homo sapiens) (P08684 whole entry, looked up): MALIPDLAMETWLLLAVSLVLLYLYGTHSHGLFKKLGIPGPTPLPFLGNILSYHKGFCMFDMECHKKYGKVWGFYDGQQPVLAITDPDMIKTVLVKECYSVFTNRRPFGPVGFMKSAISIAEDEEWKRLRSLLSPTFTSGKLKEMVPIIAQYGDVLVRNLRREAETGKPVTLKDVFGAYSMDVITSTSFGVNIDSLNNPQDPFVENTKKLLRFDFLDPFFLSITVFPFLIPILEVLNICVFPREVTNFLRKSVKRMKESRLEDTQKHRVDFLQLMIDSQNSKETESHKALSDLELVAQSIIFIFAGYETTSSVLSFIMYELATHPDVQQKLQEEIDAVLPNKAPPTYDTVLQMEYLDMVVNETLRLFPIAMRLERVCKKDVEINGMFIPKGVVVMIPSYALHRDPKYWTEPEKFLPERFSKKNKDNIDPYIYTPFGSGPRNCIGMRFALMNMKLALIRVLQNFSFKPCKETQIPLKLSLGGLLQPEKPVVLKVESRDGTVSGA
Sequence of DNA dC->dU-editing enzyme APOBEC-3G (Homo sapiens) (Q9HC16 whole entry, looked up): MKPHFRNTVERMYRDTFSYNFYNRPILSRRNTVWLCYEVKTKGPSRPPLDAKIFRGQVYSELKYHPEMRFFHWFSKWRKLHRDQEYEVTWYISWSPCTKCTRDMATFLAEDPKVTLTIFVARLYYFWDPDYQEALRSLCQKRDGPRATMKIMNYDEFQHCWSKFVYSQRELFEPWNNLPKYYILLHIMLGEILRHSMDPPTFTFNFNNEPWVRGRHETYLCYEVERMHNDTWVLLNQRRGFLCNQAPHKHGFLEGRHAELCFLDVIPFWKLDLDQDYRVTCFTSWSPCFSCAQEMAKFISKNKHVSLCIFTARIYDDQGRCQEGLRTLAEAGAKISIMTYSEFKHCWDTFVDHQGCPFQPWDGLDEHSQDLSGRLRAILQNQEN
Sequence of Alpha-galactosidase (Coffea arabica) (Q42656 whole entry, looked up): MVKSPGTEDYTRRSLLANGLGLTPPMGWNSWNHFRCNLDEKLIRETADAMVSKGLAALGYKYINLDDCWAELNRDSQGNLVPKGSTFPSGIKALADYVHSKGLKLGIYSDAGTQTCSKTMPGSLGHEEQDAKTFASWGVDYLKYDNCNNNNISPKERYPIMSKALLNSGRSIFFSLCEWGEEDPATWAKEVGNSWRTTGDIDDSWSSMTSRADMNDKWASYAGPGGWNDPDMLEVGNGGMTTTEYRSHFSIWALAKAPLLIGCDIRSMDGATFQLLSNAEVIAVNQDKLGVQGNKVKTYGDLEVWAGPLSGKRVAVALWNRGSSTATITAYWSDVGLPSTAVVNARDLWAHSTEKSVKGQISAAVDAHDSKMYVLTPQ
Sequence of Ubiquitin carboxyl-terminal hydrolase 1 (Homo sapiens) (O94782 whole entry, looked up): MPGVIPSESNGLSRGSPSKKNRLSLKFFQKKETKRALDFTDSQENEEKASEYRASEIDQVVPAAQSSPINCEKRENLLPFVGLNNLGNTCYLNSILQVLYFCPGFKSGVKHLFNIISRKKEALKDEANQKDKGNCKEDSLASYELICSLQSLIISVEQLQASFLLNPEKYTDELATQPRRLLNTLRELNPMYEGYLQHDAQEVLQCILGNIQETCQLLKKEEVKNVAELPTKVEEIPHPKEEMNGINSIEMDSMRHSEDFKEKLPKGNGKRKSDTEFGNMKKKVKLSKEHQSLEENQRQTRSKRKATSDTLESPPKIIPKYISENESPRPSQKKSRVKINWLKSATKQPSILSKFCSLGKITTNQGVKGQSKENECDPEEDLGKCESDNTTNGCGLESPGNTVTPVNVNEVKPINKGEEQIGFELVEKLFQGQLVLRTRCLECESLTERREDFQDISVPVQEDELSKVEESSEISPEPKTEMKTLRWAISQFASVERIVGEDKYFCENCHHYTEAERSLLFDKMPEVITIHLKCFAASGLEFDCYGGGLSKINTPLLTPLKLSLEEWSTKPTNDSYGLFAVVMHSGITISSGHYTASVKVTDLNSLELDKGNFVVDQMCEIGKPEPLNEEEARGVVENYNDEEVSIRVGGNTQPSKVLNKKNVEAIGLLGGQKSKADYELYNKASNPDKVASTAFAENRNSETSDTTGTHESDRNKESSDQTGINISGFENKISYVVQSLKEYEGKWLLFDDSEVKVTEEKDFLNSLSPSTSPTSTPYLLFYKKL
Sequence of Cytochrome P450 2D6 (Homo sapiens) (P10635 whole entry, looked up): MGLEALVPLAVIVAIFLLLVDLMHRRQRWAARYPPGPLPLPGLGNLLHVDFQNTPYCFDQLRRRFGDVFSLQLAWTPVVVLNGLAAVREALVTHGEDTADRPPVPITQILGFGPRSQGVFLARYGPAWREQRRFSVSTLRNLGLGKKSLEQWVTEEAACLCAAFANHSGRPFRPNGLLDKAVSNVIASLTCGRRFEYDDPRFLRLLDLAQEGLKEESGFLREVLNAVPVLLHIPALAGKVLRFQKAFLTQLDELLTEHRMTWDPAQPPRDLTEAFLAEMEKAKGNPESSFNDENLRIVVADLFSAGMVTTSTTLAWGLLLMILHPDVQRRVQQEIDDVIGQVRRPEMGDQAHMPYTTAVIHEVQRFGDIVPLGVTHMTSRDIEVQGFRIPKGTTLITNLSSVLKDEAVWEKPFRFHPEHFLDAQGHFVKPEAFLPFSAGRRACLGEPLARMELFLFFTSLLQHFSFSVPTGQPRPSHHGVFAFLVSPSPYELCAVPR
Sequence of Cytochrome P450 2C9 (Homo sapiens) (P11712 whole entry, looked up): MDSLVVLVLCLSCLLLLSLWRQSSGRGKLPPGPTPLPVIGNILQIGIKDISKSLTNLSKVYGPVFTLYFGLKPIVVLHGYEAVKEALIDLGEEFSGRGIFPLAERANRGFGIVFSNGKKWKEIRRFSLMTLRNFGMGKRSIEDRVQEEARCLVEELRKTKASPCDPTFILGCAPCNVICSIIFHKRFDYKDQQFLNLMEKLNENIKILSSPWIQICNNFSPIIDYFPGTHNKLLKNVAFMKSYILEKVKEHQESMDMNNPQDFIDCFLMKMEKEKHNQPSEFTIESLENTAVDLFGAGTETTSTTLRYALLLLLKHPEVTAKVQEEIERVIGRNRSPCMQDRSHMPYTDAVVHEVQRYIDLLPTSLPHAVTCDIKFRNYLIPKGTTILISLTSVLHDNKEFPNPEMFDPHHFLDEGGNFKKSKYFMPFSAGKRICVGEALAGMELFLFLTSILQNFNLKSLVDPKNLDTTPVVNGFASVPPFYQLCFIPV

Regarding `COc1cc(C2c3cc4c(c(O)c3CC3COC(=O)C32)OCO4)cc(OC)c1OC` (stereo not drawn), the Potency entry in assay [1], in assay [2], in [3] and in assay [5] was “inactive” in each case. Besides, the activity change, negative = inhibition in assay [4] (at 57.5 µM (top of the series)) is 3.6% (inactive). Moreover, the values for the max response in [4] (setting [12]) and in [4] (setting [13]) were 11.9% and 14.5%, respectively.

Take `CC1CC[C@]2(NC1)OC1CC3C4CC=C5CC(O)CC[C@@]5(C)C4CC[C@]3(C)C1C2C` (stereo partly drawn): the Potency result in assay [6], in assay [3] and in assay [5] was “inactive” in each case. The activity change, negative = inhibition in [4] (at 57.5 µM (top of the series)) is 2.46% (inactive). The max response was 14.9% in [4] (setting [12]) and 22.2% in [4] (setting [13]).

Take `CCN1C[C@@]2(OC(=O)c3ccccc3NC(C)=O)CCC(OC)[C@@]34C5CC6C(OC)C[C@@](O)(C(CC23)[C@@H]14)C5(O)C6OC` (stereo partly drawn): the Potency result in assay [6], in [2], in assay [3] and in assay [5] was “inactive” in each case. Also, in assay [4] (at 57.5 µM (top of the series)), the activity change, negative = inhibition was 4.73% (inactive). The values for the max response in assay [4] (setting [12]) and in assay [4] (setting [13]) were 10.9% and 17%, respectively.

As to `CNC(C)[C@H](O)c1ccccc1` (stereo partly drawn), the Potency entry in assay [2], in assay [3] and in [5] was “inactive” in each case. In addition, the activity change, negative = inhibition in assay [4] (at 57.5 µM (top of the series)) was 9.2% (inactive). In addition, the values for the max response in assay [4] (setting [12]) and in [4] (setting [13]) were 21.5% and 37.3%, respectively.

In the case of `O=c1cccc2n1CC1CC2CN(CCO)C1` (stereo not drawn), the Potency result in [6] is “inactive”. Moreover, in assay [4] (at 57.5 µM (top of the series)), the activity change, negative = inhibition was 3.63% (inactive). Further, the max response stood at 9.42% in assay [4] (setting [12]) and 15.7% in [4] (setting [13]). The compound was called inactive in assay [7].

For `CCC(C)C(=O)OC1C(O)C2C(CN3CC(C)CCC3[C@]2(C)O)C2C[C@]34O[C@@]5(O)C(OC(=O)C(C)(O)CC)CCC3(C)C5C(OC(C)=O)C(OC(C)=O)C4[C@@]21O` (stereo partly drawn), the Potency result in assay [2], in [3] and in assay [5] was “inactive” in each case. Further, the activity change, negative = inhibition in assay [4] (at 57.5 µM (top of the series)) was 3.69% (inactive). Moreover, the max response turned out to be 17.1% in assay [4] (setting [12]) and 25.4% in assay [4] (setting [13]).

For the compound `COc1cc2c(cc1OC)[C@]13CCN4CC5=CCOC6CC(=O)N2[C@@H]1[C@@H]6C5C[C@@H]43` (stereo partly drawn), in assay [4] (at 57.5 µM (top of the series)), the activity change, negative = inhibition was -2% (inactive). The max response in [4] (setting [12]) and in assay [4] (setting [13]) was -11.3% each time. The compound was classed as inactive in assay [7].

With `CNC1C2CN3CCC(O2)C13` (stereo not drawn), the activity change, negative = inhibition in [4] (at 57.5 µM (top of the series)) was 3.03% (inactive). Besides, the max response in assay [4] (setting [12]) came to 7.52%; in [4] (setting [13]), 11.5%. Further, in [7], the result was inactive.

`CNC(=O)Oc1ccc2c(c1)[C@@]1(C)CCN(C)[C@@H]1N2C`: in [8], the Potency is 631 nM (active). Also, the outcome in assay [9] and in [10] was inactive. In addition, the activity change, negative = inhibition in assay [4] (at 25.7 µM (top of the series)) is -1.12% (inactive). Moreover, the max response in [4] (setting [12]) was -3.51%; in assay [4] (setting [13]), -6.16%. The Potency entry in assay [5] was “inactive”.

Regarding `COC(=O)COc1ccc(Cl)cc1Cl`, the Potency result in [2], in assay [3] and in assay [5] was “inactive” in each case. In addition, the activity change, negative = inhibition in [4] (at 57.5 µM (top of the series)) was 8.24% (inactive). Besides, the values for the max response in [4] (setting [12]) and in [4] (setting [13]) were 0.885% and 8.23%, respectively.

For the compound `CC1(C)C(O)CC(O)[C@]2(C)C1CC(O)[C@]1(C)C2CC[C@@]2(C)C(c3ccoc3)CC3OC312` (stereo partly drawn), the Potency result in [1], in [3] and in [5] was “inactive” in each case. Moreover, the activity change, negative = inhibition in assay [4] (at 57.5 µM (top of the series)) is -10.5% (inactive). The max response in assay [4] (setting [12]) is -11.5%; in assay [4] (setting [13]) it was -19.8%.

For `COc1cc([C@H]2c3cc4c(cc3[C@@H](O)[C@@H]3COC(=O)[C@H]23)OCO4)cc(OC)c1OC`, in [11], the Potency was 1260 nM (active). The outcome in assay [9] and in assay [10] was inactive. Further, the activity change, negative = inhibition in assay [4] (at 25.7 µM (top of the series)) is -6.44% (inactive). For the same compound, the figures for the max response in [4] (setting [12]) and in assay [4] (setting [13]) were -10.2% and -15%, respectively.

As for `COc1c2c(cc3c1OCO3)C13C=CC(OC)CC1N(C2)CC3O` (stereo not drawn), the Potency result in assay [1], in [3] and in [5] was “inactive” throughout. Moreover, the activity change, negative = inhibition in assay [4] (at 57.5 µM (top of the series)) was 11.5% (inactive). For the same compound, the results for the max response in [4] (setting [12]) and in assay [4] (setting [13]) were 12.8% and 26.7%, respectively.

Regarding `C=C1C([C@@]2(C)C(OC(C)=O)CC(=O)O[C@@](C)(COC(C)=O)C2CC(=O)OC)C(OC=O)C(OC(=O)C(OC(C)=O)C(C)CC)[C@]2(C)C(c3ccoc3)CC(=O)C12O` (stereo partly drawn), the Potency in assay [6] is 12600 nM (active). For the same compound, the Potency result in assay [1], in [2] and in [3] was “inactive” each time. Besides, the activity change, negative = inhibition in [4] (at 57.5 µM (top of the series)) is -5.86% (inactive). Also, the results for the max response in assay [4] (setting [12]) and in [4] (setting [13]) were 19% and 13.8%, respectively.
